Test results: PubChem BioAssay (NCI)
The panel holds about 83,000 compounds, 20% with a hit somewhere; the sample as a whole holds those more often.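 Treatment: one concentration, 48 hours, 96-well format. Scoring: percent growth, with anything below 10 considered active.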 The source made the active and inactive calls.

Key:
Assay in all cases: NCI-60 one-dose screen, 48 h (100 = growth as untreated, 0 = no growth, -100 = all killed)
Settings in all cases: 10 µM unless noted
SR leukemia = tested on: SR leukemia
RPMI-8226 leukemia = tested on: RPMI-8226 leukemia
OVCAR-8 ovarian = tested on: OVCAR-8 ovarian
OVCAR-5 ovarian = tested on: OVCAR-5 ovarian
OVCAR-4 ovarian = tested on: OVCAR-4 ovarian
SK-OV-3 ovarian = tested on: SK-OV-3 ovarian
IGROV1 ovarian = tested on: IGROV1 ovarian
OVCAR-3 ovarian = tested on: OVCAR-3 ovarian
HS 578T breast = tested on: HS 578T breast
NCI/ADR-RES ovarian = tested on: NCI/ADR-RES ovarian

Measured: growth

CCSc1nc(-c2ccc(F)cc2)c(C#N)c(=O)[nH]1
inactive: SR leukemia 118% | RPMI-8226 leukemia 105% | OVCAR-8 ovarian 107% | OVCAR-5 ovarian 95.9% | OVCAR-4 ovarian 103% | SK-OV-3 ovarian 111% | IGROV1 ovarian 107% | OVCAR-3 ovarian 122% | HS 578T breast 117% | NCI/ADR-RES ovarian 103%

Cc1[nH]c(=O)[nH]c(=O)c1CCSSCCc1c(C)[nH]c(=O)[nH]c1=O
inactive: SR leukemia 79.6% | RPMI-8226 leukemia 104% | OVCAR-8 ovarian 107% | OVCAR-5 ovarian 110% | OVCAR-4 ovarian 117% | SK-OV-3 ovarian 103% | IGROV1 ovarian 99.8% | OVCAR-3 ovarian 117% | HS 578T breast 142% | NCI/ADR-RES ovarian 104%

O=C1CNc2cc(Cl)ccc2N1
inactive: SR leukemia 94.7% | RPMI-8226 leukemia 103% | OVCAR-8 ovarian 99.7% | OVCAR-5 ovarian 102% | OVCAR-4 ovarian 115% | SK-OV-3 ovarian 106% | IGROV1 ovarian 103% | OVCAR-3 ovarian 108% | HS 578T breast 97.4% | NCI/ADR-RES ovarian 108%

COc1ccc2c(c1)CC[C@@H]1[C@@H]2CC[C@]2(C)[C@@H](O)C(=O)C[C@@H]12
inactive: SR leukemia 84.2% | RPMI-8226 leukemia 103% | OVCAR-8 ovarian 101% | OVCAR-5 ovarian 95.8% | OVCAR-4 ovarian 107% | SK-OV-3 ovarian 120% | IGROV1 ovarian 115% | OVCAR-3 ovarian 106% | HS 578T breast 100% | NCI/ADR-RES ovarian 105%

O=C1C=CC(=O)N1c1ccccc1N1C(=O)C=CC1=O
inactive: SR leukemia 92% | RPMI-8226 leukemia 124% | OVCAR-8 ovarian 107% | OVCAR-5 ovarian 93.4% | OVCAR-4 ovarian 116% | SK-OV-3 ovarian 103% | IGROV1 ovarian 95.3% | OVCAR-3 ovarian 103% | HS 578T breast 104% | NCI/ADR-RES ovarian 119%

COc1ccc2c(c1)[n+](=O)c(C(=O)/C=C/c1cc(OC)c(OC)c(OC)c1)c(C)n2[O-]
active: IGROV1 ovarian -27.6%
inactive: SR leukemia 29.5% | RPMI-8226 leukemia 32.3% | OVCAR-8 ovarian 57.4% | OVCAR-5 ovarian 102% | OVCAR-4 ovarian 72.3% | SK-OV-3 ovarian 82.3% | OVCAR-3 ovarian 102% | HS 578T breast 63.4% | NCI/ADR-RES ovarian 73%

CC[N+](CCCCCCCCCC[N+](CC)(c1ccccn1)c1ccccn1)(c1ccccn1)c1ccccn1
inactive: OVCAR-5 ovarian 24.1% | OVCAR-4 ovarian 20.5% | HS 578T breast 28.5% | NCI/ADR-RES ovarian 63.6%
active: SR leukemia -19.8% | RPMI-8226 leukemia 1.5% | OVCAR-8 ovarian 7.02% | SK-OV-3 ovarian 8.24% | IGROV1 ovarian -35.2% | OVCAR-3 ovarian 3.49%

CC(NC(=O)Oc1cccc2ccccc12)c1ccccc1 (stereo not given)
inactive: SR leukemia 90.8% | RPMI-8226 leukemia 109% | OVCAR-8 ovarian 96.9% | OVCAR-5 ovarian 123% | OVCAR-4 ovarian 97.4% | SK-OV-3 ovarian 111% | IGROV1 ovarian 116% | OVCAR-3 ovarian 103% | HS 578T breast 107% | NCI/ADR-RES ovarian 97.6%

Cc1[nH]ccc2cc3nc4ccccc4c3cc12
inactive: RPMI-8226 leukemia 15.9% | OVCAR-8 ovarian 20.6% | OVCAR-5 ovarian 42% | OVCAR-4 ovarian 38.4% | SK-OV-3 ovarian 34.7% | IGROV1 ovarian 23.6% | OVCAR-3 ovarian 41.6% | HS 578T breast 55.3% | NCI/ADR-RES ovarian 24.9%
active: SR leukemia 3.33%

COc1ccccc1NC(=O)c1sc2nc3c(cc2c1N)C(=O)CCC3
inactive: SR leukemia 64% | RPMI-8226 leukemia 84.3% | OVCAR-8 ovarian 90.6% | OVCAR-5 ovarian 76.1% | OVCAR-4 ovarian 91.4% | SK-OV-3 ovarian 39% | IGROV1 ovarian 82.9% | OVCAR-3 ovarian 87% | HS 578T breast 65.6% | NCI/ADR-RES ovarian 58.6%

CCCCCCCCCCNCCSS(=O)(=O)O
inactive: SR leukemia 52.1% | RPMI-8226 leukemia 98.2% | OVCAR-8 ovarian 65.9% | OVCAR-5 ovarian 103% | OVCAR-4 ovarian 102% | SK-OV-3 ovarian 84.8% | IGROV1 ovarian 91.2% | OVCAR-3 ovarian 72.3% | HS 578T breast 52.1% | NCI/ADR-RES ovarian 83.7%

CC(=O)[C@H]1CC[C@H]2[C@@H]3C[C@H](C)C4=CC(=O)CC[C@]4(C)[C@H]3C(=O)C[C@]12C
inactive: SR leukemia 97.5% | RPMI-8226 leukemia 97.3% | OVCAR-8 ovarian 101% | OVCAR-5 ovarian 103% | OVCAR-4 ovarian 102% | SK-OV-3 ovarian 98% | IGROV1 ovarian 98.6% | OVCAR-3 ovarian 110% | HS 578T breast 103% | NCI/ADR-RES ovarian 98.7%

CCOc1cc(/C=C/C(=O)CC(=O)/C=C/c2ccc(OC(=O)CNc3nc4ccc(OC)cc4s3)c(OCC)c2)ccc1OC(=O)CNc1nc2ccc(OC)cc2s1
active: SR leukemia -27.3% | RPMI-8226 leukemia -27.2% | IGROV1 ovarian -26.5%
inactive: OVCAR-8 ovarian 28.6% | OVCAR-5 ovarian 99% | OVCAR-4 ovarian 69.5% | SK-OV-3 ovarian 89.5% | OVCAR-3 ovarian 77.8% | HS 578T breast 23% | NCI/ADR-RES ovarian 82.3%
